TSG101-PTAP inh: blocks PTAP/TSG101 interaction to inhibit HIV-1 budding; Potency, µM (top dose mostly 115 µM), for the others: at the highest dose activity change, negative = inhibition, actives largely listed as inhibitors; Fluorescence polarization, FITC-PTAP peptide / Tsg101 binding; 340,000 tested, under 10 active; active = well fitted inhibition curve with a large enough effect in the main read-out, with a control signal flat, not every such curve was filed as active; inconclusive = small, poorly fitted or top-dose-only effect, or effect the other way, or a change in a side signal; inactive = no such curve, though single readings can be large or run the other way; note: % of control where 0% means no effect
Target sequence (Q99816 whole entry, looked up): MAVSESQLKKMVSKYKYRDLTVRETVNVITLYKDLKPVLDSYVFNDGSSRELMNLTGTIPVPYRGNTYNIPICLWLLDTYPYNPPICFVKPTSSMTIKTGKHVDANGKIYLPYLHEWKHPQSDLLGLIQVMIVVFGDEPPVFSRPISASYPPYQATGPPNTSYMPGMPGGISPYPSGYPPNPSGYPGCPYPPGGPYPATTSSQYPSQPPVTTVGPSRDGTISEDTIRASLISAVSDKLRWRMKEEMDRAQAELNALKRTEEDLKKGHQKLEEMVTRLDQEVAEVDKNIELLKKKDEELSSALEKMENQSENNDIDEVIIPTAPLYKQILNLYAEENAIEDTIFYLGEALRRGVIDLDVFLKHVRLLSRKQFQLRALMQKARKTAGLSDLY
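FP read-out: FITC-PTAP peptide, 50 nM final, binding Tsg101 binding domain, 10 uM final; 20 min, r.t.; 10 mM HEPES pH 7.5, 0.15 M NaCl, 0.01% Tween 20, 3 mM EDTA, 0.1 mM TCEP.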
MCF10A rereplic: inducers of DNA re-replication in MCF 10A breast cells; MCF 10A DNA re-replication, Hoechst nuclear intensity, 48 h; Potency, µM (series often up to 46.1 µM), inactives show at the highest dose activity, positive = re-replication, most hits filed as activators; 350,000 tested, 2.9% active; AID 624296; note: % of control where 0% means no effect; nearly all actives have a fitted effect of over 50% in size
SW480 rereplic: induces DNA re-replication in SW480 colon adenocarcinoma cells; SW480 DNA re-replication, Hoechst DNA content imaging, 48 h; 340,000 tested, 1.8% active; Potency, µM (doses to about 46.1 µM), inactives show at the highest dose re-replication activation, actives largely listed as activators; note: % of control where 0% means no effect; nearly all actives have a fitted effect of over 55% in size
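Readout is total intensity of Hoechst-stained nuclei, excited at 405 nm and collected at 500-530 nm. Compound treatment lasted 48 hr at 37 C in 5% CO2 before staining.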
KB-V1 MDR tox: kills drug-selected multidrug resistant KB-V1 cells; KB-V1 MDR cells viability, CellTiter-Glo, 72 h; Potency, µM (titrated, usually from 46.1 µM), usual class: cytotoxic; 400,000 tested, 3.4% active; AID 1347076; note: % is set by controls: 0 for no effect and ±100 for the full control effect; nearly all actives have a fitted effect of over 60% in size
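Following 72 h at 37 degrees C with compound, KB-V1 cell viability was read by CellTiter-Glo luminescence, medium being phenol-red-free DMEM plus 10% FBS; concentration-response parameters came from normalized, curve-fitted qHTS data.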
KB-3-1 cytotox: kills parental KB-3-1 adenocarcinoma cells; 400,000 tested, 1.4% active; AID 1347075; Potency, µM (top dose mostly 46.1 µM), hits mostly cytotoxic; KB-3-1 viability, CellTiter-Glo ATP luminescence, 72 h; note: % is set by controls: 0 for no effect and ±100 for the full control effect; nearly all actives have a fitted effect of over 60% in size
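KB-3-1 parental drug-naive adenocarcinoma cells in DMEM/10% FBS, incubated 72 h at 37 C with pin-transferred compounds across a concentration series. Viability by CellTiter-Glo luminescence; concentration-response curves fitted after normalization.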
PINK1 expr mod: changes PINK1 expression | PINK1 immunofluorescence, high-content cytometry, 24 h | Potency, µM (titrated, usually from 76.6 µM), for the others: top-dose activation (PINK1 increase), hits mostly activators | 410,000 tested, 0.2% active | AID 624263; active = well fitted activation curve with a large enough effect; inconclusive = small, poorly fitted or top-dose-only effect; cell line not stated here; note: % of control where 0% means no effect; nearly all actives have a fitted effect of over 65% in size
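PINK1 protein, normally rapidly degraded, was detected by immunofluorescence after 24 hour compound treatment of a stable cell line. Titration data (5 concentrations) came from laser-scanning cytometry, with CCCP-treated wells as controls.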
* = called active by the depositor; i = inactive; ? = inconclusive; · = not tested or not shown; ! = not active in a repeat; [ ] = another dose, or the depositor's remark. Only some compounds are listed: those with a hit (about 6.8% of all), similar ones and a draw of the others. Unless noted, calls come from the whole dose curve; as a rule, active = well fitted curve in the direction sought with a large enough effect; inconclusive = small, poorly fitted or top-dose-only effect, or another doubt; inactive = no such curve, though single readings can be large; an effect the other way counts as inactive or inconclusive. Potency is the fitted concentration of half-maximal effect.

SMILES	TSG101-PTAP inh	MCF10A rereplic	SW480 rereplic	KB-V1 MDR tox	KB-3-1 cytotox	PINK1 expr mod
O=C(N/N=C/c1ccc(O)cc1O)C(=O)N/N=C/c1ccc(O)cc1O	-2.2%	6.6%	11.6µM*	i	?	3.3%
COc1ccccc1N1CCN(S(=O)(=O)CCNC(=O)Cc2ccc(F)cc2)CC1	-2.8%	8.0%	?	18.4µM*	?	?
Cc1ccc(C(=O)COC(=O)c2cc(=O)[nH]c3ccccc23)cc1	0.8%	5.2%	14.8%	i	i	-1.7%
COCCNC(=O)/C(C#N)=C/c1c(N2CCN(c3ccccc3)CC2)nc2ccccn2c1=O	-4.6%	23.6%	-5.5%	i	i	1.1%
Cc1onc(-c2c(F)cccc2Cl)c1C(=O)OCC(=O)NC(N)=O	-1.6%	0.4%	-0.9%	?	?	-0.1%
Cc1ccc(/C=C/c2onc(C)c2S(=O)(=O)N2CCC(C(=O)Nc3ccc(Br)c(C)c3)CC2)cc1	·	·	·	i	i	0.1%
CCCCC(O)(CCCC)C(=O)NN(C(=O)OCC)c1ccccc1	-2.8%	10.7%	-6.1%	13µM*	i	2.7%
CCCOc1ccc(NC(=O)CC2C(=O)N(c3ccc(Cl)cc3)C(=O)N2CCc2ccncc2)cc1 (stereo not drawn)	·	·	·	·	·	3.8%
CCC(=O)N1CCc2cc(CNC(=O)c3ccccc3C)ccc21	·	·	·	·	·	2.4%
Cc1ccc(Cl)cc1N1CCN(C(=O)CCS(=O)(=O)c2ccc3c(c2)oc(=O)n3C)CC1	·	·	·	7.31µM*	i	3.1%
COC(=O)Nc1ccc(S(=O)(=O)N2CCCc3cccc(O)c32)cc1	-2.3%	13µM*	25.9µM*	?	?	5.5%
O=C(Nc1ccc(S(=O)(=O)N2CCCCC2)cc1)c1ccncc1	-0.2%	2.7%	?	i	i	-0.7%
Cn1c(=O)c2c(-c3ccccc3)n3c(c2n(C)c1=O)C(c1ccc([N+](=O)[O-])cc1)Nc1ccccc1-3 (stereo not drawn)	·	·	·	?	?	-0.5%
Cc1ccc(N(C(=O)CNC(=O)c2ccco2)C(C(=O)NC2CCCCC2)c2cccnc2)cc1C (stereo not drawn)	-1.2%	-7.7%	-7.6%	i	i	3.2%
Cc1cccc(Cn2c(=O)n(CCCC(=O)NCc3ccco3)c(=O)c3ccccc32)c1	-2.6%	?	20.6µM*	14.6µM*	9.2µM*	?
COc1ccccc1CNc1nc2cc(-c3ccc(OC)c(OC)c3)sc2c(=O)n1C	·	·	·	9.2µM*	?	1.1%
CCOC(=O)c1c(NC(=O)CSc2nnnn2-c2ccc3c(c2)OCCO3)sc(C)c1C	-2.3%	18.4µM*	29.8%	?	i	·
CC(C)(C)OC(=O)N1CCC(c2c(C(=O)NC3CCCCC3)cnn2-c2ccc(F)cc2F)CC1	·	·	·	i	i	-1.5%
O=[N+]([O-])c1ccccc1S(=O)(=O)NCCC1=CCCCC1	-1.4%	20.5%	-1.7%	14.6µM*	i	1.8%
CCN(c1ncnc2c1cnn2-c1cc(Cl)ccc1C)C1CCCCC1	·	·	·	i	?	0.5%
CCOC(=O)C1(CCC(C)C)CC(CSc2nc3ccccc3[nH]2)OC1=O (stereo not drawn)	-5.9%	6.51µM*	14.1%	?	i	3.8%[38.3 µM]
Cc1cc(Br)ccc1NC(=O)c1cc2c(=O)n(C)c3cc(Cl)ccc3c2s1	·	·	·	i	i	-1.4%
COc1cc(OC)c(/C=C/c2ccccn2)c(OC)c1	·	·	·	i	5.17µM*	·
N#Cc1c(-c2ccccc2)cc(-c2ccc(O)cc2)nc1N	-7.2%	23.1µM*	?	i	i	2.4%
CCc1ccccc1Nc1nn2c(=O)c3ccc(C(=O)NCc4cccs4)cc3nc2s1	·	·	·	·	·	5.1%
SMILES	TSG101-PTAP inh	MCF10A rereplic	SW480 rereplic	KB-V1 MDR tox	KB-3-1 cytotox	PINK1 expr mod
CCn1c(C(=O)N2CCC(Cc3ccccc3)CC2)cc2sccc21	-0.3%	20.6µM*	1.0%	i	i	25.2%[38.3 µM]
CC(C)CCN(C(=S)Nc1cccc(F)c1)C(C)c1cccs1 (stereo not drawn)	-1.1%	16.4µM*	-3.7%	i	i	-0.2%
OC(COc1cccc2ccccc12)CN1CCN(c2ccccc2Cl)CC1 (stereo not drawn)	-3.0%	18.4µM*	?	i	i	5.7%
O=C1Nc2ccc(Br)cc2C1Cc1ccccc1F (stereo not drawn)	-2.8%	0.2%	-3.1%	i	i	3.0%
CS(=O)(=O)c1nc(-c2ccc(Br)cc2)cc(-c2ccccc2)c1C#N	1.4%	5.8µM*	3.66µM*	i	?	-2.7%
CCc1ccc(CNc2nc3nc(C)c(Cc4ccccc4)c(=O)n3[nH]2)cc1	·	·	·	i	i	-1.2%
Cc1ccc(C(=O)N2CCN(c3ccc(C(F)(F)F)cn3)CC2)o1	-0.4%	0.2%	-3.8%	20.6µM*	?	2.1%
COc1cc(C(c2c(C)[nH][nH]c2=O)c2c(C)[nH][nH]c2=O)ccc1OC(=O)c1cccc([N+](=O)[O-])c1	-5.7%	-4.1%	-10.5%	?	i	-2.0%
Cc1ccc(NC(=O)c2cc(N3C(=O)C=CC3=O)ccc2N2CCOCC2)cc1	0.5%	13µM*	?	i	?	11.3%
COc1ccc(-c2cc(-c3ccccc3)c(C#N)c(S(C)(=O)=O)n2)cc1	-5.5%	?	?	i	?	-1.8%
CCOc1cc(-c2nc(-c3ccccc3)c(-c3cc([N+](=O)[O-])ccc3C)[nH]2)ccc1O	-3.9%	5.5%	20.5%	18.4µM*	i	-2.4%
Cc1[nH]n(-c2ccc([N+](=O)[O-])cc2)c(=O)c1C=NCC1CCCO1 (stereo not drawn)	-5.9%	-1.2%	-6.6%	?	?	2.5%
CCc1ccc(NC(=O)CSc2nc3c([nH]c4ccccc43)c(=O)n2C)cc1	·	·	·	·	·	1.1%
CCC(C)n1c(SCC(=O)Nc2ccccc2C(F)(F)F)nc2ccsc2c1=O (stereo not drawn)	-3.0%	10.5%	10.3%	23.1µM*	i	?
CCOC(=O)c1sc(NC(=O)CC(C)c2ccccc2)nc1C (stereo not drawn)	-2.4%	27.0%	?	?	?	4.5%
CCC(c1nnnn1-c1ccc2c(c1)OCCO2)N1CCN(c2ccccc2OC)CC1 (stereo not drawn)	·	·	·	7.31µM*	?	-0.7%
CC(=O)NC1=NN(C(C)=O)C(C)(c2ccccc2)S1 (stereo not drawn)	-0.2%	-4.1%	-7.3%	7.31µM*	8.2µM*	·
Cc1[nH]nc2c1C(c1cc(Br)cs1)C(C#N)=C(N)O2 (stereo not drawn)	0.4%	?	?	16.4µM*	13µM*	-1.8%
Cc1ccc(S(=O)(=O)c2c(N)n(CCC(C)C)c3nc4ccccc4nc23)cc1	-0.1%	?	16.4µM*	13µM*	?	?
COC(=O)[C@H]1[C@H]2C[C@@H]3c4[nH]c5cc(OC)ccc5c4CCN3C[C@H]2C[C@@H](OC(=O)c2cc(OC)c(OC)c(OC)c2)[C@@H]1OC	5.3%	29.9µM*!	?	i	i	5.8%
O=C(Nc1cccnc1)c1ccc(COCC(F)(F)F)cc1	-1.6%	-0.3%	-1.5%	?	i	1.9%[38.3 µM]
Cc1ccccc1S(=O)(=O)N1C[C@H]2CON(C)[C@H]2C[C@H]1c1cccc(N2CCOCC2)c1	1.0%	-8.4%	-3.6%	i	?	1.1%
